# Assay results published in PubChem BioAssay (NCATS).
# Records with an inconclusive call do not appear. The list shows a part of the results. Entries that show only a call come without a potency. Calls of active or inactive are those of the source. Unless noted, calls come from the whole dose curve; as a rule, active = well fitted curve in the direction sought with a large enough effect; inconclusive = small, poorly fitted or top-dose-only effect, or another doubt; inactive = no such curve, though single readings can be large; an effect the other way counts as inactive or inconclusive.
# How the values were obtained:
# [1] = biological target: DNA repair nuclease/redox regulator APEX1 (Homo sapiens) (UniProt P27695); test: qHTS Validation Assay for Inhibitors of the Human Apurinic/apyrimidinic Endonuclease 1 (APE1) (AID 1705; note: potency is the fitted concentration of half-maximal effect;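 for activity change, negative = inhibition: TAMRA fluorescence gain over two minutes as APE1 cuts a quenched THF abasic duplex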)
# Outline: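 Substrate: 50 nM final fluorophore/quencher THF-abasic duplex. Enzyme preincubated with compounds 15 min, RT. Progress derived from fluorescence difference, third minus first kinetic read.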
# [2] = Counterscreen for APE1 Inhibitors: Fluorescent Dye Displacement Validation Assay (AID 1707)
# Outline: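 Assay buffer: Tris-HCl pH7.5 with 50mM NaCl, 2 mM MgCl2, 0.01% Tween-20. Dye 250 nM, duplex 50 nM final. Readout: decrease in ThO endpoint fluorescence, 480 nm excitation, 540 nm emission.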
# [3] = qHTS for differential inhibitors of proliferation of Plasmodium falciparum line 7G8 (AID 1815);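 note: parasite growth measured after three days of incubation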; note: potency is the fitted concentration of half-maximal effect
# [4] = qHTS for differential inhibitors of proliferation of Plasmodium falciparum line GB4 (AID 1816); conditions: Potency: Plasmodium falciparum GB4 proliferation inhibition;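 note: parasite growth measured after 72 h incubation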; note: potency is the fitted concentration of half-maximal effect
# [5] = qHTS for differential inhibitors of proliferation of Plasmodium falciparum line 3D7 (AID 1876); note: potency is the fitted concentration of half-maximal effect
# [6] = qHTS for differential inhibitors of proliferation of Plasmodium falciparum line D10 (AID 1877);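 note: parasites grown with compound for 72 h before DNA staining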; note: potency is the fitted concentration of half-maximal effect
# [7] = qHTS for differential inhibitors of proliferation of Plasmodium falciparum line Dd2 (AID 1882); conditions: Potency: Plasmodium falciparum Dd2 proliferation inhibition; note: nearly all actives have a fitted effect of over 65% in size; note: potency is the fitted concentration of half-maximal effect
# Outline: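 Dd2-infected erythrocytes (0.3% parasitemia, 2.5% hematocrit final) incubated with compound 72 h at 37 C, 5% CO2; lysed with saponin/Triton buffer containing SYBR Green I, incubated overnight in the dark, then read by fluorescence (485/535 nm). Normalized to 0.29 uM artemisinin and DMSO.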
# [8] = qHTS for differential inhibitors of proliferation of Plasmodium falciparum line W2 (AID 1883); conditions: Potency: Plasmodium falciparum W2 proliferation inhibition;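 note: parasites grown with compound for 72 h before lysis and staining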; note: potency is the fitted concentration of half-maximal effect
# [9] = qHTS for differential inhibitors of proliferation of Plasmodium falciparum line HB3 (AID 1886); conditions: Potency: Plasmodium falciparum HB3 proliferation inhibition;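 note: parasites grown with compound for 72 h before SYBR Green readout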; note: potency is the fitted concentration of half-maximal effect
# [10] = qHTS Assay for Modulators of Human Peripheral Myelin Protein 22 (PMP22) Expression/Activity (AID 1967; active = well fitted curve in the direction sought with a large enough effect in the signal ratio; the % refers to the signal ratio)
# Outline: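 Engineered MSC80 cells, Pmp22-promoter green and EF-alpha red luciferase reporters; 24h compound treatment at 37 °C. Concentration-response fits on green, red and ratio signals, each overlap-corrected, with %Activity normalized to untreated wells.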
# [11] = biological target: Ferritin light chain (Equus caballus) (UniProt P02791); test: qHTS Validation Assay for Identification of Novel General Anesthetics (AID 2323)
# Outline: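 Normalized fluorescence response, scaled between free 1-AMA and 1-AMA/apoferritin complex, fitted to a four-parameter Hill equation for concentration-effect values. Binding mix: 10 uM horse-spleen apoferritin, 50% saturated 1-AMA in PBS; read 380/535 nm after 10 min.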
# [12] = biological target: ATP-dependent DNA helicase Q1 (Homo sapiens) (UniProt P46063); test: qHTS Validation Assay for Inhibitors of RecQ-Like Dna Helicase 1 (RECQ1) (AID 2353); note: potency is the fitted concentration of half-maximal effect
# Outline: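 50 nM RECQ1T1 preincubated 15 min with compound in Tris pH 8.0 buffer with MgCl2, DTT, Tween-20 and 2.5 ug/ml poly(dI-dC); started with 200 nM TAMRA/BHQ-2 forked duplex and 2 mM ATP. Unwinding read as fluorescence (525/598 nm), two reads 2 h apart.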
# [13] = biological target: RecQ-like DNA helicase BLM (Homo sapiens) (UniProt P54132); test: qHTS Validation Assay for Inhibitors of Bloom's syndrome helicase (BLM) (AID 2364); note: potency is the fitted concentration of half-maximal effect
# Outline: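 50 nM BLM preincubated 15 min at room temperature with compound in pH 8.0 Tris buffer containing 2.5 ug/ml poly(dI-dC); started with 200 nM TAMRA/BHQ-2 forked duplex and 2 mM ATP (final). Unwinding read as TAMRA fluorescence increase, two reads 2 h apart.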
# [14] = biological target: Endonuclease 4 (Escherichia coli (strain K12)) (UniProt P0A6C1); test: Counterscreen for APE1 Inhibitors: qHTS Validation Assay for Inhibitors of Endonuclease IV (AID 1708)
# Outline: (§1)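 E. coli EndoIV at 2 nM final, preincubated 15 min at room temperature with compound, then 50 nM TAMRA/BHQ-2 THF abasic-site duplex added. Buffer: 50 mM Tris-HCl pH 7.5, 50 mM NaCl, 2 mM MgCl2, 1 mM DTT, 0.01% Tween-20. Kinetic fluorescence increase, third minus first read.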
# [15] = High Content Imaging Cell-Based qHTS for Inhibitors of the mTORC1 Signaling Pathway in MEF (Tsc2-/-, p53-/-) Cells (AID 2666);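 note: percent of cells scored positive for phospho-rpS6 Ser235/236 immunostaining by imaging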
# Outline: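 Phospho-rpS6 (Ser235/236) immunofluorescence, normalized and scored as % positive cells using rapamycin and DMSO controls, was read in empty-vector Tsc2-/-, p53-/- MEFs after 24 h compound exposure at 37 C; propidium iodide counted cells.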
# [16] = biological target: Endonuclease 4 (Escherichia coli (strain K12)) (UniProt P0A6C1); test: Counterscreen for APE1 Inhibitors: qHTS Assay for Inhibitors of Endonuclease IV (AID 2565)
# Outline: as §1
# [17] = biological target: DNA repair nuclease/redox regulator APEX1 (Homo sapiens) (UniProt P27695); test: Confirmation qHTS Assay for Inhibitors of the Human Apurinic/apyrimidinic Endonuclease 1 (APE1) (AID 2572);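 note: fluorescence gain from purified APE1 cutting a TAMRA/BHQ-2 THF abasic duplex; nearly all actives have a fitted effect of over 30% in size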
# Outline: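 Enzyme preincubated 15 min at room temperature with compound; reaction started with 50 nM final double-stranded THF abasic-site substrate (5'-TAMRA, 3'-BHQ-2). Fluorescence read kinetically (525/598 nm); third-minus-first read difference gives reaction progress.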
# [18] = qHTS Assay for Lipid Storage Modulators (AID 1519; calls by dose curve); conditions: Drosophila S3 cells, BODIPY lipid droplet/cell ratio, laser cytometry, cells loaded with oleic acid
# Outline: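 Cells seeded at 5,000 per well were treated with compounds over a concentration series and loaded with oleic acid (400 uM, as added). Lipid droplet fluorescence (488 nm excitation, 500-530 nm channel) was read by laser-scanning cytometry and normalized to 20 uM Triacsin C.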
# [19] = qHTS Assay for Identification of Small Molecule Inducers of Hypoxia Response (AID 2120; active = well fitted curve in the direction sought with a large enough effect in the signal ratio, with a control signal flat, not every such curve was filed as active; the % refers to the signal ratio)
# Outline: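 HRE-bla ME-180 cells in Opti-MEM with 0.5% dialyzed FBS, pre-plated 4-5 h, then compound titration for 17 h at 37 degrees Celsius. CCF4 loaded 2.5 h at room temperature; 460/530 nm ratio gave %Activity and AC50 for induction.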
# [20] = Cytometric Cell-Based qHTS for Inhibitors of the mTORC1 Signaling Pathway in MEF (Tsc2-/-, p53-/-) Cells (AID 2660);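 note: percent of cells above a phospho-rpS6 to PI ratio cutoff in each well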
# Outline: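 Cells are plated, treated with compound for 24 hrs at 37 degree Celsius, then fixed, blocked and immunostained for phospho-rpS6 Ser235/236. Propidium iodide counterstain follows. Per-well % positive cells is derived from the PI-normalized phospho-S6 signal.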
# Chain of DNA repair nuclease/redox regulator APEX1 (Homo sapiens) (P27695 whole entry, looked up): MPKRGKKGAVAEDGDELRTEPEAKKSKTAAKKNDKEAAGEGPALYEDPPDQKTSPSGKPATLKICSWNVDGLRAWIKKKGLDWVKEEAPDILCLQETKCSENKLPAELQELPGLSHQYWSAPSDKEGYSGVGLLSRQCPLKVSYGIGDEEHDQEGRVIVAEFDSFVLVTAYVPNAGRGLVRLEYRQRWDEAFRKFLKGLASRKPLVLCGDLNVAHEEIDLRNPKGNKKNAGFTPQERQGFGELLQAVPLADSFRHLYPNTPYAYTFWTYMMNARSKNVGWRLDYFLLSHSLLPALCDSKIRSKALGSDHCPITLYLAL
# Chain of ATP-dependent DNA helicase Q1 (Homo sapiens) (P46063 whole entry, looked up): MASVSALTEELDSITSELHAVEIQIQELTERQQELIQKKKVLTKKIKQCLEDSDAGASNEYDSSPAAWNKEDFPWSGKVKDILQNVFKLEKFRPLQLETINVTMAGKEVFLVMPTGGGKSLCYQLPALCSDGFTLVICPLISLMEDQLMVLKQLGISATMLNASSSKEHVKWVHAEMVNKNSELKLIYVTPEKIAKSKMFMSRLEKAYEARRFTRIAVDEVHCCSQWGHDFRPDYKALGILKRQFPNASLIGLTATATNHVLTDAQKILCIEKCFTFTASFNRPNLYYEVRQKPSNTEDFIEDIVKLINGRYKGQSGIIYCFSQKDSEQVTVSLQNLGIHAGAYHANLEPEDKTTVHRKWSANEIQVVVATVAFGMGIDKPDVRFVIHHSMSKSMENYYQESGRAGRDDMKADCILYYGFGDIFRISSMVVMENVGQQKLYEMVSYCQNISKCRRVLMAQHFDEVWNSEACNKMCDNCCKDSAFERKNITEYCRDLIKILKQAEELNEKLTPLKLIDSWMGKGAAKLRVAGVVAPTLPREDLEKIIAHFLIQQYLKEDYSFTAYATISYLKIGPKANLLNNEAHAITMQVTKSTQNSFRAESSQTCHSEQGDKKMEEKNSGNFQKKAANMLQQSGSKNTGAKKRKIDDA
# Chain of Ferritin light chain (Equus caballus) (P02791 2-175 limits assumed): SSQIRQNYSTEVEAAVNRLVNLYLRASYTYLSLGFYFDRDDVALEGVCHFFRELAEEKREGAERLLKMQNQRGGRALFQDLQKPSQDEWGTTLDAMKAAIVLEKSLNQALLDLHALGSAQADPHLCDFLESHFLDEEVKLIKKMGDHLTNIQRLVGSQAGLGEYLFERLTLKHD
# Chain of RecQ-like DNA helicase BLM (Homo sapiens) (P54132 whole entry, looked up): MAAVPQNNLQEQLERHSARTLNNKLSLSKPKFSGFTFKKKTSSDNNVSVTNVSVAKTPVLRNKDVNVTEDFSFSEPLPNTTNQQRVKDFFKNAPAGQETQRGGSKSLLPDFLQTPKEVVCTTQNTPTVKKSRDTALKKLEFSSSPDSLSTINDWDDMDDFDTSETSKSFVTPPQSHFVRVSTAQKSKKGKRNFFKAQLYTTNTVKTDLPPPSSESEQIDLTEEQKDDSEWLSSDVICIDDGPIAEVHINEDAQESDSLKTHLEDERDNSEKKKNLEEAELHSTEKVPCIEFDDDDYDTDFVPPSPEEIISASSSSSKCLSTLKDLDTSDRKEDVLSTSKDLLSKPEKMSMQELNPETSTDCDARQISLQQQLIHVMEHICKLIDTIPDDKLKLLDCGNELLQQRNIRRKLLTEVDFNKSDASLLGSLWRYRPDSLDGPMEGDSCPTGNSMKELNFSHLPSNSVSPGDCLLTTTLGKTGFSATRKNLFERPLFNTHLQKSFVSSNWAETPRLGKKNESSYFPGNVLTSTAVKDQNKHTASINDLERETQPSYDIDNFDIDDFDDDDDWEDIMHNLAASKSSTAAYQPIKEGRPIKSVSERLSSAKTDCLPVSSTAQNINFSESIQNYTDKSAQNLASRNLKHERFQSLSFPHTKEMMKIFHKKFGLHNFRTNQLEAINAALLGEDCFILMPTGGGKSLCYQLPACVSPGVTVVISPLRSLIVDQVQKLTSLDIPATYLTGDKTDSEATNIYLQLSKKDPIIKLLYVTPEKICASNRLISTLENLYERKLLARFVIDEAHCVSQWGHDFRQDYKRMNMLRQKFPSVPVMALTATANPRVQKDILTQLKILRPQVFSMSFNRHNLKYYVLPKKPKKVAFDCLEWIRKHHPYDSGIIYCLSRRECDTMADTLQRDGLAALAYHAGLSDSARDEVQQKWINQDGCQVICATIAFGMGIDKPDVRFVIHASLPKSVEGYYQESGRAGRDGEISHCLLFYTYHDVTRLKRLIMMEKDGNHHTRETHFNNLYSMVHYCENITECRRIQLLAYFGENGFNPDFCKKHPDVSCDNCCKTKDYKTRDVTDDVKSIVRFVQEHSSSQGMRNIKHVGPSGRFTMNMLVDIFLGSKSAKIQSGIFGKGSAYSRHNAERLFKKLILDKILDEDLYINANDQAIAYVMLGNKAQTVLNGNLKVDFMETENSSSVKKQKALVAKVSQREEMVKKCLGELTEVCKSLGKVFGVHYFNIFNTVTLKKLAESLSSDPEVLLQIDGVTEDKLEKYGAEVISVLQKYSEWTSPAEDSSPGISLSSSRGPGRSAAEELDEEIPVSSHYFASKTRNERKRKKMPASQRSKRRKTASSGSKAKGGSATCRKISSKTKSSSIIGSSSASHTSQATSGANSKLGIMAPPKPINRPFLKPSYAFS
smiles,measurement,setting,value
CN[C@H](CC(C)C)C(=O)N[C@H]1C(=O)N[C@@H](CC(N)=O)C(=O)N[C@H]2C(=O)N[C@H]3C(=O)N[C@H](C(=O)N[C@H](C(=O)O)c4cc(O)cc(O)c4-c4cc3ccc4O)[C@H](O)c3ccc(c(Cl)c3)Oc3cc2cc(c3O[C@@H]2O[C@H](CO)[C@@H](O)[C@H](O)[C@H]2O[C@H]2C[C@](C)(N)[C@H](O)[C@H](C)O2)Oc2ccc(cc2Cl)[C@H]1O,Potency,[1],inactive
same,Potency,[2],inactive
same,Potency,[3],inactive
same,Potency,[4],inactive
same,Potency,[5],inactive
same,Potency,[6],inactive
same,Potency,[7],inactive
same,Potency,[8],inactive
same,Potency,[9],inactive
same,outcome,[10],inactive
same,Potency,[11],inactive
same,Potency,[12],inactive
same,Potency,[13],inactive
O=C(O)[C@@H]1C[C@H](C(=O)O)N1,Potency,[1],inactive
same,Potency,[2],inactive
same,Potency,[14],inactive
same,Potency,[3],inactive
same,Potency,[4],inactive
same,Potency,[5],inactive
same,Potency,[6],inactive
same,Potency,[7],inactive
same,Potency,[8],inactive
same,Potency,[9],inactive
same,Potency,[11],inactive
same,Potency,[12],inactive
same,Potency,[15],inactive
CO/N=C(\C(=O)N[C@@H]1C(=O)N2C(C(=O)O)=C(COC(C)=O)CS[C@H]12)c1csc(N)n1 (stereo in doubt),Potency,[1],2.24 µM (active)
same,Potency,[2],inactive
same,Potency,[3],inactive
same,Potency,[4],inactive
same,Potency,[5],inactive
same,Potency,[6],inactive
same,Potency,[7],inactive
same,Potency,[9],inactive
same,outcome,[10],inactive
same,Potency,[11],inactive
same,Potency,[12],10 µM (active)
same,Potency,[13],inactive
same,Potency,[16],inactive
same,Potency,[17],inactive
CC12C(=O)OC(=O)C1(C)C1CCC2O1 (stereo unspecified),Potency,[1],inactive
same,Potency,[2],inactive
same,Potency,[14],inactive
same,Potency,[3],3.98 µM (active)
same,Potency,[4],4.47 µM (active)
same,Potency,[5],3.16 µM (active)
same,Potency,[6],2.24 µM (active)
same,Potency,[7],4.47 µM (active)
same,Potency,[8],2.51 µM (active)
same,Potency,[9],3.98 µM (active)
same,Potency,[11],inactive
same,Potency,[12],inactive
Nc1ccc(O)c(C(=O)O)c1,"activity change, negative = inhibition",[18]; at 25.7 µM (top of the series),1.25% (inactive)
same,max response,[18]; measured here: cell count channel max response,-4.23%
same,max response,[18]; measured here: lipid channel max response,-4.44%
same,outcome,[19],inactive
COc1ccccc1N1CCN(CCCCNS(=O)(=O)c2cccc3c(N(C)C)cccc23)CC1,Potency,[1],inactive
same,Potency,[2],inactive
same,Potency,[3],7.94 µM (active)
same,Potency,[4],14.1 µM (active)
same,Potency,[5],10 µM (active)
same,Potency,[7],10 µM (active)
same,Potency,[8],3.55 µM (active)
same,Potency,[9],12.6 µM (active)
same,Potency,[11],inactive
same,Potency,[12],inactive
same,outcome,[20],inactive
same,Potency,[15],inactive
Cc1ccc(O)c(N=Nc2ccccc2)n1,Potency,[1],inactive
same,Potency,[2],inactive
same,Potency,[3],11.2 µM (active)
same,Potency,[4],12.6 µM (active)
same,Potency,[8],10 µM (active)
same,Potency,[12],inactive
same,Potency,[13],inactive
same,outcome,[20],inactive
same,Potency,[15],inactive
O=C1C(SCCO)=C(SCCO)C(=O)c2ccccc21,Potency,[1],inactive
same,Potency,[14],inactive
same,Potency,[3],3.16 µM (active)
same,Potency,[4],2 µM (active)
same,Potency,[5],2.24 µM (active)
same,Potency,[6],11.2 µM (active)
same,Potency,[7],6.31 µM (active)
same,Potency,[8],10 µM (active)
same,Potency,[9],2 µM (active)
same,Potency,[12],inactive
same,Potency,[13],28.2 µM (active)
same,outcome,[20],inactive
same,Potency,[15],inactive
Fc1ccc(C(OCCCc2cnc[nH]2)c2ccc(F)cc2)cc1,Potency,[1],inactive
same,Potency,[14],inactive
same,Potency,[3],1.58 µM (active)
same,Potency,[4],1.26 µM (active)
same,Potency,[5],1.26 µM (active)
same,Potency,[6],5.01 µM (active)
same,Potency,[7],8.91 µM (active)
same,Potency,[8],0.794 µM (active)
same,Potency,[9],2.51 µM (active)
same,Potency,[12],inactive
same,outcome,[20],inactive
same,Potency,[15],inactive
CCCCCC(O)c1cccc(OCc2ccc3ccccc3n2)c1 (stereo unspecified),Potency,[1],inactive
same,Potency,[3],6.31 µM (active)
same,Potency,[4],10 µM (active)
same,Potency,[6],15.8 µM (active)
same,Potency,[7],7.94 µM (active)
same,Potency,[8],6.31 µM (active)
same,Potency,[9],12.6 µM (active)
same,Potency,[12],inactive
same,Potency,[15],inactive
CC(C)Cc1ccc([C@H](C)C(=O)O)cc1,Potency,[1],inactive
same,Potency,[3],inactive
same,Potency,[4],inactive
same,Potency,[5],inactive
same,Potency,[6],inactive
same,Potency,[7],inactive
same,Potency,[8],inactive
same,Potency,[9],inactive
same,Potency,[11],inactive
same,Potency,[12],inactive
same,outcome,[20],inactive
same,Potency,[15],inactive
CC(=O)SCC[N+](C)(C)C,Potency,[1],inactive
same,Potency,[3],inactive
same,Potency,[4],inactive
same,Potency,[5],inactive
same,Potency,[6],inactive
same,Potency,[7],inactive
same,Potency,[8],inactive
same,Potency,[9],inactive
same,outcome,[10],inactive
same,Potency,[11],inactive
same,Potency,[12],inactive
same,outcome,[20],inactive
same,Potency,[15],inactive
Nc1nc2ccc([N+](=O)[O-])cc2s1,outcome,[19],inactive
C#C[C@]1(O)CC[C@H]2[C@@H]3CCc4cc(O)ccc4[C@H]3CC[C@@]21C,outcome,[19],inactive
O=C(Nc1ccccc1)c1cc([N+](=O)[O-])ccc1Cl,Potency,[1],inactive
same,Potency,[14],inactive
same,Potency,[3],8.91 µM (active)
same,Potency,[4],11.2 µM (active)
same,Potency,[5],11.2 µM (active)
same,Potency,[6],11.2 µM (active)
same,Potency,[7],inactive
same,Potency,[8],12.6 µM (active)
same,Potency,[9],10 µM (active)
same,Potency,[12],inactive
same,Potency,[13],inactive
same,Potency,[15],inactive
N#C/C(=C\c1c[nH]c2ccccc12)C(=O)c1ccc(O)c(O)c1,Potency,[1],inactive
same,Potency,[14],inactive
same,Potency,[4],12.6 µM (active)
same,Potency,[5],12.6 µM (active)
same,Potency,[6],15.8 µM (active)
same,Potency,[8],8.91 µM (active)
same,Potency,[9],12.6 µM (active)
same,Potency,[12],8.91 µM (active)
same,Potency,[13],11.2 µM (active)
same,outcome,[20],inactive
same,Potency,[15],inactive
